RmlC RmlD mix: mixture blocks RmlC and RmlD coupled enzyme activity; RmlC/RmlD coupled enzyme inhibition, 384-well mixture HTS; AID 1532; inhibition, % at 5.5 µM; hit rate 0.39% among 110,000; in the data active = inhibition above about 30%, passing the limit was not always enough; inconclusive = no clear call, values can overlap the other calls
HIV RNase H inh-1: blocks HIV-1 RNase H cleavage of RNA/DNA duplex; P04585; RT-RNase H RNA/DNA duplex cleavage, fluorescence; inhibition, % at 10 µM; hit rate 1.9% among 65,000; in the data active = inhibition above about 50%
HIV RNase H inh-2: confirmation of HIV-1 reverse transcriptase RNase H inhibitors | shares compounds with HIV RNase H inh-1 | Recombinant RT RNase H, fluorescent RNA/DNA duplex cleavage | inhibition, % at 10 µM | hit rate 39% among 1,000 | AID 651; in the data active = inhibition above about 48%; inconclusive = no clear call, values can overlap the other calls
* marks the source's active call; other numbers are inactive results; ? = inconclusive; . = no result shown. The entries come from a sample that favours hits as a whole.

SMILES | RmlC RmlD mix | HIV RNase H inh-1 | HIV RNase H inh-2
CN(C)c1cccc(C(=O)OCc2cc(=O)oc3cc(O)ccc23)c1 | 59.3 | . | .
COc1ccc(CN(CCCN2CCOCC2)C(=O)Nc2ccccc2)cc1OC | 3.2 | -0.1 | .
CCCCCC(=O)Cc1cc(O)cc2c1C(=O)Oc1cc(O)c(C(=O)O)c(CCCCC)c1O2 | 2.2 | . | .
Cc1nnc(SCCn2c(N3CC(C)CC(C)C3)nc3c2c(=O)[nH]c(=O)n3C)s1 (stereo unspecified) | -4.2 | -4.4 | .
CCOC(=O)CSc1nc2ccccc2n1CC(=O)N(C(C)C)C(C)C | 3.3 | -75.9 | .
C=CCOCC(O)CS(=O)(=O)Cc1ccc(Cl)cc1 (stereo unspecified) | 16.5 | . | .
O=c1[nH]ccc2c(O)cccc12 | 11.8 | . | .
CCc1ccc(NC(=O)CCn2ccnc2C)cc1 | 143.8 | . | .
O=c1c(O)c(-c2ccc(O)cc2O)oc2cc(O)cc(O)c12 | . | 74.7* | 59.3*
CCOC(=O)N1CCC(N2C(=O)c3ccccc3C2Nc2ccc3c(c2)OCCO3)CC1 (stereo unspecified) | -11.2 | 5.9 | .
COc1ccc(Cn2nnnc2C(c2cccnc2)N2CCN(c3ccc(O)cc3)CC2)cc1 (stereo unspecified) | -6.2 | 80.0* | 85.0*
O=C(c1ccc(F)cc1)C1CCN(C(=O)c2ccncc2)CC1 | -33.9 | 88.0* | 42.2
c1ccc(-n2c(-c3ccco3)nnc2N2CCOCC2)cc1 | -12.3 | -6.5 | .
O=C1NCCCc2c1oc1ccc(O)cc21 | -7.1 | 1.5 | .
Cc1cccc(C(=O)OCC(=O)Nc2ccc(N3CCCCC3)cc2)c1O | -13.9 | 88.5* | 53.3*
COC(=O)COc1ccc(S(=O)(=O)N2CCc3ccccc3C2)cc1C | 15.9 | . | .
Cn1c(SCc2nn[nH]n2)nc2c1c(=O)n(Cc1ccccc1Cl)c(=O)n2C | -8.9 | 18.6 | .
Cc1ccc(-n2c(=O)[nH]c3c(C(N)=O)nc(-c4ccc(C)o4)nc32)cc1 | . | 54.6* | 37.4
Cc1[nH]c2ccccc2c1C(=O)CSc1nc2cc(S(=O)(=O)N3CCCCC3)ccc2o1 | 0.8 | 36.1 | .
COc1ccccc1NC(=O)c1cc(Sc2nncn2C)nc2ccccc12 | 9.2 | 4.7 | .
O=C(CCn1c(=S)[nH]c2cc3c(cc2c1=O)OCO3)N1CCN(C2CCCCC2)CC1 | . | 5.5 | .
Cc1cccc(N2CCN(CCNC(=O)c3cc4c(s3)CS(=O)(=O)C4)CC2)c1C | -11.5 | 0.7 | .
CSc1nnc(N(CCC#N)CCC#N)s1 | -10.8 | -6.0 | .
Cc1ccc(C2C(/C=C3/SC(=S)NC3=O)=C(c3cccs3)Oc3ccccc32)cc1 (stereo unspecified) | 15.2 | . | .
COc1ccc(OC)c(CCNC(=O)Cn2sc3nc(C)cc(C)c3c2=O)c1 | 6.7 | 97.3* | 56.6*
SMILES | RmlC RmlD mix | HIV RNase H inh-1 | HIV RNase H inh-2
CN1CCN(C2=C(Cl)C(=O)N(c3ccc(Cl)c(Cl)c3)C2=O)CC1 | 5.5 | 96.3* | 73.5*
COc1ccc(OC)c(C2CC(=O)N3CN(c4cccc(Cl)c4)CSC3=C2C#N)c1 (stereo unspecified) | -10.9 | -7.7 | .
CC(C)c1ccc(O)c(N)c1 | -11.3 | 57.6* | -12.6
Cc1ccc(C(=O)NCc2ccco2)cc1S(=O)(=O)Nc1cccc(Cl)c1 | 2.3 | . | .
CCOC(=O)Cn1c(=O)oc2cc(S(=O)(=O)N3CCc4ccccc43)ccc21 | 8.7 | -20.2 | .
Oc1c(Cl)cc(Cl)c2c1NCCC2 | . | 79.8* | 36.7
Nc1c(C(=O)N2CCOCC2)sc(=S)n1-c1ccccc1 | 3.2 | 94.5* | 64.6*
COc1ccccc1N=c1oc2cc(O)ccc2cc1C(=O)NCC1CCCO1 (stereo unspecified) | 21.3 | -4.4 | .
COc1ccc(Br)cc1C1CC(=O)N2CN(C)CSC2=C1C#N (stereo unspecified) | 7.7 | 80.0* | 64.4*
Cc1nnc(NC(=O)C2CCCO2)s1 (stereo unspecified) | -7.2 | 32.3 | .
CCCCN1C(=O)/C(=C2\SC(N3CCCCC3)=NC2=O)c2ccccc21 | -21.4 | 86.2* | 25.0
CC1CCCCN1S(=O)(=O)c1ccc(NC(=O)CSc2nnnn2C)cc1 (stereo unspecified) | 7.7 | 7.6 | .
CCOC(=O)C(CC)Sc1nc(-c2ccc(OC)cc2)nc2c1c(=O)n(C)c(=O)n2C (stereo unspecified) | . | 9.0 | .
CCOC(=O)C1C(=O)NC(SC)=C(C#N)C1c1ccccc1F (stereo unspecified) | -5.7 | -6.5 | .
COc1cc(C2CC(=O)N3CN(c4ccccc4C)CSC3=C2C#N)cc(OC)c1OC (stereo unspecified) | -14.1 | 66.4* | 83.3*
COc1ccc(-c2nnc3ccc(SCC(=O)N4CCN(c5ccccc5)CC4)nn23)cc1OC | . | -27.1 | .
C=CCn1c(-c2ccccc2)n[nH]c1=S | -13.5 | 7.4 | .
CCc1ccc(NC(=O)CSc2nc3cc(C(=O)OC)ccc3c(=O)n2Cc2ccco2)cc1 | -8.7 | 59.1* | 57.4*

Screens as filed in PubChem BioAssay.
